For part of these data: Potency and affinity values are given separately. This is one part of the list. Active and inactive are the calls of the source.
Experiments:
[1] = system: TRPC4 beta (transient receptor potential cation channel C4), mouse; experiment: activators of mouse TRPC4 channel, confirmation, cell-based, Fluo4 calcium, HEK293 TRPC4beta/mu-opioid, duplicates, 10 µM (AID 2426;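 active means fluorescence ratio normalized to control raised more than 50% in primary screen plus both repeat runs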); settings: Fluo4 calcium fluorescence, at 10 µM; active compounds read high
[2] = system: transient receptor potential cation channel C4 beta (TRPC4), mouse; experiment: activators of mouse TRPC4 channel, confirmation, cell-based, second round, Fluo4, HEK293 TRPC4beta/mu-opioid, 1 µM (AID 2461;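 active means primary screen active and over 50% activation in each of two duplicate runs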); settings: Fluo4 calcium fluorescence, at 1 µM; active compounds read high
[3] = system: TRPC4 (transient receptor potential cation channel C4 beta), mouse; experiment: positive allosteric modulators of mouse TRPC4, confirmation, cell-based, second round, Fluo-4, HEK293 TRPC4beta/mu-opioid, 1 µM (AID 2554;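 active means primary screen hit whose fluorescence ratio, in both repeats, exceeds the weak agonist control mean by 3 SD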); settings: DAMGO EC20, Fluo-4 calcium flux, at 1 µM; active compounds read high
[4] = system: TRPC4 beta (transient receptor potential cation channel C4), mouse; experiment: positive allosteric modulators of mouse TRPC4, confirmation, cell-based, Fluo-4, HEK293 TRPC4beta/mu-opioid (AID 2555;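 active means primary screen hit whose calcium fluorescence ratio, in both repeats, exceeds the weak agonist control mean by 3 SD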); settings: DAMGO EC20, Fluo-4 calcium flux, at 10 µM; active compounds read high
[5] = target: Short transient receptor potential channel 4 (Mus musculus) (UniProt Q9QUQ5); experiment: inhibitors of mouse TRPC4 channel, confirmation, cell-based, Fluo4, HEK293 TRPC4beta/mu-opioid (AID 2636;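 active means calcium signal cut by more than 3 SD below the full-agonist control yet still positive, in both repeats and the earlier primary screen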); settings: DAMGO, Fluo4 calcium flux, at 10 µM; active compounds read high
[6] = target: Short transient receptor potential channel 4 (Mus musculus) (UniProt Q9QUQ5); experiment: inhibitors of mouse TRPC4 channel, confirmation, cell-based, second round, Fluo4, HEK293 TRPC4beta/mu-opioid, 1 µM (AID 2637;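 active means calcium signal ratio cut to more than 3 SD under the fully stimulated control mean yet still positive, in both repeats and the primary screen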); settings: Fluo4 calcium flux, DAMGO, at 1 µM; active compounds read high
[7] = target: Short transient receptor potential channel 4 (Mus musculus) (UniProt Q9QUQ5); experiment: mouse TRPC4 channel activators, dose response, cell-based, HEK293 TRPC4/mu-opioid, Fluo-4 calcium (AID 434937;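 active means primary screen activator hit with a dose response curve and TRPC4 channel activation at any tested dose; inactive means no activation, no dose response, or not a primary hit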)
[8] = target: Short transient receptor potential channel 4 (Mus musculus) (UniProt Q9QUQ5); experiment: TRPC4 positive allosteric modulators, dose response, cell-based, HEK293 TRPC4/mu-opioid, Fluo-4 calcium, EC20 DAMGO (AID 434941);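 further: calcium entry triggered by an EC20 dose of DAMGO at the co-expressed mu-opioid receptor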
[9] = target: Short transient receptor potential channel 4 (Mus musculus) (UniProt Q9QUQ5); experiment: mouse TRPC4 channel inhibitors, dose response, cell-based, HEK293 TRPC4/mu-opioid, Fluo-4 calcium (AID 434942;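 active means primary screen inhibitor hit that blocks the TRPC4 channel at some tested dose, yielding a dose curve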)
[10] = target: Short transient receptor potential channel 6 (Mus musculus) (UniProt Q61143); experiment: inhibition of mouse TRPC6 channel, confirmation, selectivity assay for TRPC4 inhibitor project, cell-based, HEK293, membrane potential dye, duplicate (AID 434948;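 active means active in primary screen and both duplicates, each dropping signal beyond three positive-control SD with fluorescence still positive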); settings: HEK293 TRPC6, membrane potential dye fluorescence, at 10 µM, stimulated with maximal-effect acetylcholine; active compounds read high
[11] = target: Short transient receptor potential channel 6 (Mus musculus) (UniProt Q61143); experiment: activation of mouse TRPC6 channel, confirmation, selectivity assay for TRPC4 activator project, cell-based, HEK293, membrane potential dye, duplicate (AID 434950;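 active means membrane potential signal rise above negative control mean plus 3 SD in both duplicates, also active in the earlier TRPC4 screen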); settings: HEK293 TRPC6, membrane potential fluorescence, at 10 µM; active compounds read high
[12] = target: Short transient receptor potential channel 6 (Mus musculus) (UniProt Q61143); experiment: TRPC6 potentiation by TRPC4 potentiator hits, confirmation, selectivity assay for TRPC4 potentiator project, HEK293 cells, membrane potential dye, duplicate (AID 434952;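 active means compound raising the membrane signal above positive-control mean plus 3 SD in both repeats, and a primary screen hit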); settings: HEK293 TRPC6, membrane potential dye fluorescence, at 10 µM, maximal acetylcholine added after compound; active compounds read high
[13] = target: Short transient receptor potential channel 4 (Mus musculus) (UniProt Q9QUQ5); experiment: calcium flux activators in TRPC4/5HT1a cells, counter-screen for TRPC4 activator project, cell-based, second counter screen, HEK293 TRPC4/5HT1a, Fluo-4 (AID 434977;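 active means calcium signal rise above buffer-control mean plus 5 SD in both duplicates, and also a hit in the primary screen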); settings: Fluo-4 calcium flux, at 10 µM; active compounds read high
[14] = calcium flux inhibitors in TRPC4/5HT1a cells, confirmation, counter-screen for TRPC4 inhibitor project, cell-based, second counter screen, HEK293 TRPC4/5HT1a, Fluo-4 (AID 434978;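 active means primary screen active whose calcium signal fell more than 3 SD beyond the full-serotonin control mean in both duplicate plates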;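 further: serotonin given first at submaximal then at maximal dose after compound preincubation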); settings: Fluo-4 calcium flux, at 10 µM, serotonin added to trigger calcium flux; active compounds read high
[15] = system: TRPC4 (mouse), co-expressed with 5HT1a in HEK293; experiment: calcium flux potentiators in TRPC4/5HT1a cells, confirmation, counter-screen for TRPC4 potentiator project, cell-based, second counter screen, HEK293 TRPC4/5HT1a, Fluo-4 (AID 434979;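 active means signal rise over 3 SD above mean of control wells given weak agonist, in both repeats and first screen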); settings: Fluo-4 calcium flux, at 10 µM, serotonin added at its EC20 dose; active compounds read high
[16] = calcium flux activation in mu-opioid HEK293 cells, confirmation, counter-screen for TRPC4 activator project, cell-based, HEK293 mu-opioid receptor line (AID 449723;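 active means hit in primary screen, with calcium signal over 5 SD above buffer well mean in both duplicates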;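 further: counter screen cells carry the mu-opioid receptor alone and lack TRPC4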); settings: Fluo-4 calcium fluorescence, at 10 µM; active compounds read high
[17] = calcium flux enhancement in mu-opioid HEK293 cells, confirmation, counter-screen for TRPC4 allosteric potentiator project, cell-based, HEK293 mu-opioid receptor line (AID 449724;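 active means calcium signal rise more than 3 SD above the low-dose agonist control mean, in both duplicate plates and the primary screen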); settings: Fluo-4 calcium flux, at 10 µM, compound added before EC20 DAMGO stimulus; active compounds read high
[18] = nonspecific thallium flux increase in parental CHO-K1, confirmation, counter-screen for KCNQ2 potentiator project, cell-based, FluxOR thallium flux, duplicate (AID 2282;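 active means signal rise of at least 3 SD above the untreated control mean, in both duplicate wells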;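 further: counter screen of KCNQ2 potentiator hits so any rise reflects channel-independent effects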); settings: parental CHO-K1 cells, FluxOR thallium flux fluorescence; at 10 µM; active compounds read high; zero = vehicle mean+3SD, 100% = vehicle-minus-blank window
[19] = target: Potassium voltage-gated channel subfamily KQT member 1 (Homo sapiens) (UniProt P51787); experiment: human KCNQ1 channel potentiation off-target, confirmation, selectivity assay for KCNQ2 potentiator project, cell-based, CHO, FluxOR thallium flux (AID 2283;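 active means fluorescence ratio rise of at least 3 SD of vehicle wells above their mean, in both replicate wells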;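 further: 0% = vehicle mean plus 3 SD and 100% = vehicle minus unstimulated blank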); settings: CHO KCNQ1 stable, FluxOR thallium flux fluorescence; at 10 µM; active compounds read high; beyond 3SD, as % of vehicle-control signal
[20] = target: Potassium voltage-gated channel subfamily KQT member 2 (Rattus norvegicus) (UniProt O88943); experiment: rat KCNQ2 channel potentiators, confirmation, cell-based, CHO, FluxOR thallium flux, duplicate (AID 2287;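 active means fluorescence ratio rising 3 SD or more over the vehicle control mean in both replicates, plus primary screen hit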;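 further: peak minus minimum thallium fluorescence divided by baseline after K/Tl stimulus; 0% = vehicle mean plus 3 SD and 100% = vehicle minus unstimulated blank difference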); settings: CHO-KCNQ2 cells, FluxOR thallium flux fluorescence; at 10 µM; active compounds read high
[21] = target: Potassium voltage-gated channel subfamily KQT member 2 (Rattus norvegicus) (UniProt O88943); experiment: potentiators of retigabine-insensitive KCNQ2 W236L, mechanism study for KCNQ2 potentiator project, cell-based, rat KCNQ2 W236L, CHO, automated patch clamp (AID 2558;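 active means current increase at least 3 SD of the untreated controls above them in both duplicate recordings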); settings: at 25 µM; outcome: automated patch clamp current
[22] = thallium flux activation in parental CHO cells, counter-screen for KCNQ1 potentiator project (AID 493006;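 active means duplicate-averaged activation above buffer control mean plus 5 SD of those controls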;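 further: fluorescence ratio of max minus min over baseline after K+ and Tl+ depolarization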); settings: parental CHO-K1 cells, FluxOR thallium flux, at 10 µM; active compounds read high
[23] = target: Potassium voltage-gated channel subfamily KQT member 1 (Homo sapiens) (UniProt P51787); experiment: KCNQ1 potassium channel potentiators, confirmation, FluxOR thallium flux, CHO cells, duplicates (AID 493007;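 active means potentiation averaged over duplicate wells exceeding buffer-only control mean by more than 3 SD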;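 further: 0% = buffer-only wells and 100% = R-L3 activator control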); settings: KCNQ1 cell line, FluxOR thallium flux fluorescence, at 10 µM; active compounds read high, % of reference activator effect, buffer zero
[24] = target: Potassium voltage-gated channel subfamily KQT member 2 (Rattus norvegicus) (UniProt O88943); experiment: rat KCNQ2 channel potentiation, selectivity assay for KCNQ1 potentiator project, KCNQ2-CHO-K1 cells (AID 493009;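 active means mean duplicate potentiation above the buffer control mean plus 5 SD of buffer wells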;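 further: assay conditions were tuned for KCNQ1 rather than KCNQ2 modulators; signal is max minus min fluorescence divided by baseline after thallium stimulus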); settings: FluxOR thallium flux fluorescence, at 10 µM; active compounds read high, scaled: buffer 0, activator control 100
[25] = target: Potassium voltage-gated channel subfamily KQT member 1 (Homo sapiens) (UniProt P51787); experiment: KCNQ1 channel current potentiators, confirmation, orthogonal assay for KCNQ1 potentiator project, IonWorks patch clamp, KCNQ1-CHO cells (AID 493184;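 active means current rise at least 3 SD above the untreated control mean in each of two repeat wells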); settings: automated patch clamp current, at 10 µM; active compounds read high
[26] = target: Inward rectifier potassium channel 2 (Mus musculus) (UniProt P35561); experiment: PubChem AID 2345; settings: HEK293 Kir2.1, FluxOR thallium flux fluorescence; at 10 µM; active compounds read high;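 further: 0% = vehicle mean plus 3 SD and 100% = vehicle minus no-stimulus blank window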
Sequence of Inward rectifier potassium channel 2 (Mus musculus) (P35561 whole entry, looked up): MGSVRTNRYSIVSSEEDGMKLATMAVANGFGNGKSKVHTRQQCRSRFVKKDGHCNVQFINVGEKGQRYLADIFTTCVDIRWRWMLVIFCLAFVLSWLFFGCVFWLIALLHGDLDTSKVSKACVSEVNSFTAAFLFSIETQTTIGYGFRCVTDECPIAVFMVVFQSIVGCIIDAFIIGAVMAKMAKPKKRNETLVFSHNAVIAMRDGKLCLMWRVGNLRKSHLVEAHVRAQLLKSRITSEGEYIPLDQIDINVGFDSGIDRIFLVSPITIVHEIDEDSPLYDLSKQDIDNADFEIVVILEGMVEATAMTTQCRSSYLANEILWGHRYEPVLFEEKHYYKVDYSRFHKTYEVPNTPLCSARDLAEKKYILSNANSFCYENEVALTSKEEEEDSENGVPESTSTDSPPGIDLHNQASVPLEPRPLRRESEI

Sequence of Short transient receptor potential channel 4 (Mus musculus) (Q9QUQ5 whole entry, looked up): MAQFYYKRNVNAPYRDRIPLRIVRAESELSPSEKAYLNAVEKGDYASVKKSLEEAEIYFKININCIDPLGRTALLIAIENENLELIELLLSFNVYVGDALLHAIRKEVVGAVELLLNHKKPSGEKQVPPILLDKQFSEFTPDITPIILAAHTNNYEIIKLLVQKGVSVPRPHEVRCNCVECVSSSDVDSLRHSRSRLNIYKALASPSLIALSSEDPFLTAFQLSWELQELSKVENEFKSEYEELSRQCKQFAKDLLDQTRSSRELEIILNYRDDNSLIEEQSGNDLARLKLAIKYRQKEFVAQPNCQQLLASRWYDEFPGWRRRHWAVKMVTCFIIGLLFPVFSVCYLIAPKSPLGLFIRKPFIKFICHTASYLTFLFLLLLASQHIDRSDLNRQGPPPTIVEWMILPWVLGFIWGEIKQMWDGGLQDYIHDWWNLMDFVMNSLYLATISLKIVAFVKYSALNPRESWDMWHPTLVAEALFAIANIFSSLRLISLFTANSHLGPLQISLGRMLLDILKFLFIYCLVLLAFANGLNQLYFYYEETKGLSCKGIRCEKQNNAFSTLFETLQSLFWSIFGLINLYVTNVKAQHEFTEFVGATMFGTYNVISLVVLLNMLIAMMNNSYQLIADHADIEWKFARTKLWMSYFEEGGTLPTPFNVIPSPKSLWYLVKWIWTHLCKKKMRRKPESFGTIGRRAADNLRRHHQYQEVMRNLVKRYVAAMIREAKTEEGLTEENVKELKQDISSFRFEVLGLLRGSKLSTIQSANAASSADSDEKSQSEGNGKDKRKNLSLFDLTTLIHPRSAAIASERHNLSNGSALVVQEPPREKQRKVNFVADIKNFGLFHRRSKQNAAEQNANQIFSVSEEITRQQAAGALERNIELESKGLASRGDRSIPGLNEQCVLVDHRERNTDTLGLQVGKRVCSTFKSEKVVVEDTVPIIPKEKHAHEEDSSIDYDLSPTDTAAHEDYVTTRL
Sequence of Short transient receptor potential channel 6 (Mus musculus) (Q61143 whole entry, looked up): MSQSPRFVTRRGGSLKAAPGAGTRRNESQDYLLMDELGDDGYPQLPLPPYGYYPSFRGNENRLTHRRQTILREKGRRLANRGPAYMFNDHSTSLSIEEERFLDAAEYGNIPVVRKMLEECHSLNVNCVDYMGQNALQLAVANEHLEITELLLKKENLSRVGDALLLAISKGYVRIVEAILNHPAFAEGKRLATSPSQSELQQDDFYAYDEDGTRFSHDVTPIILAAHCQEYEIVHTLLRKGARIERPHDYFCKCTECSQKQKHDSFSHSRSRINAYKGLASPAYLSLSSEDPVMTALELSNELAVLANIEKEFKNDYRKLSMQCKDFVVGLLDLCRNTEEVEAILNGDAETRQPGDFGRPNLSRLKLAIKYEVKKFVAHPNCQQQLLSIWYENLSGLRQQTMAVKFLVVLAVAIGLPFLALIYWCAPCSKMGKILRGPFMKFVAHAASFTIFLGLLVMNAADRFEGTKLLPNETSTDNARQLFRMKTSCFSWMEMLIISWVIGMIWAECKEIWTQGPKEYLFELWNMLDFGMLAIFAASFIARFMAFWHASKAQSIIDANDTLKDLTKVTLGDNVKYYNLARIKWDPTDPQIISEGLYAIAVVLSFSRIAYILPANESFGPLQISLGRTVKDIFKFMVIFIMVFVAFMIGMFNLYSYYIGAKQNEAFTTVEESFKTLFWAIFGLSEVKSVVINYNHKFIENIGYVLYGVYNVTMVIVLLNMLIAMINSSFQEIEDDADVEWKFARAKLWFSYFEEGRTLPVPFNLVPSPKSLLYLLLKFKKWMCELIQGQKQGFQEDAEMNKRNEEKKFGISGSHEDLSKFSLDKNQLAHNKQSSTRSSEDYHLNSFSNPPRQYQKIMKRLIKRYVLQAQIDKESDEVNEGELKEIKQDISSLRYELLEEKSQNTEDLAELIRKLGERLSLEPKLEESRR
Sequence of Potassium voltage-gated channel subfamily KQT member 1 (Homo sapiens) (P51787 whole entry, looked up): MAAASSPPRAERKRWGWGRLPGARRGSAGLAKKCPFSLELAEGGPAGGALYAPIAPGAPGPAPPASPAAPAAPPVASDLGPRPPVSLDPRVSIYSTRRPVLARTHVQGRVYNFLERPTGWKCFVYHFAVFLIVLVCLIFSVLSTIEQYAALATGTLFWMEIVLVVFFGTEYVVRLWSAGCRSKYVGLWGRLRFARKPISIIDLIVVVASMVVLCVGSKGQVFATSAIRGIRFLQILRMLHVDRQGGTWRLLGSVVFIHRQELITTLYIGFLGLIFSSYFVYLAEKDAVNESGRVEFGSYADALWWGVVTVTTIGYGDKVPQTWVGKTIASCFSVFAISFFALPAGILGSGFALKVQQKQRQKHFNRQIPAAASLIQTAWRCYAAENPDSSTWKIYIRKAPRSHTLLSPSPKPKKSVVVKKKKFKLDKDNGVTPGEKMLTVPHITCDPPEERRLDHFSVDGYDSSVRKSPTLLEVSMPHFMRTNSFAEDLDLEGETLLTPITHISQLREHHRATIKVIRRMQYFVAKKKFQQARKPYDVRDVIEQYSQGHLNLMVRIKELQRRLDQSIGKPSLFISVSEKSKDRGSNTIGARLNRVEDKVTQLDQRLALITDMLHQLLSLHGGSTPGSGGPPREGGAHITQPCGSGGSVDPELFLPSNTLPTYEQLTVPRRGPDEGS

COC(=O)CSc1nnc(CNS(=O)(=O)c2ccc(Br)cc2)n1C
inactive: outcome [1] | outcome [2] | outcome [3] | outcome [4] | outcome [5] | outcome [6] | outcome [7] | outcome [8] | outcome [9] | outcome [10] | outcome [11] | outcome [12] | outcome [13] | outcome [14] | outcome [15] | outcome [16] | outcome [17]

Fc1cc(F)c2nc(Nc3nc4c(F)cccc4s3)sc2c1
active: potentiation, less the hit threshold [20] 20.5% | activation [22] 330% | potentiation [23] 196% | potentiation [24] 422%
inactive: activity increase over 3SD of controls [18] -5.6% | activation over 3SD threshold [19] -15.7% | outcome [21] | outcome [25]

CCOC(=O)C1=C(C)N(c2ccccc2)C(=O)NC1c1cccc([N+](=O)[O-])c1 (centres undefined)
active: potentiation [15] 9.17%
inactive: outcome [1] | outcome [2] | outcome [3] | outcome [4] | outcome [5] | outcome [6] | outcome [7] | outcome [8] | outcome [9] | outcome [10] | outcome [11] | outcome [12] | outcome [13] | outcome [14] | outcome [16] | outcome [17]

Cc1cc(C(=O)OCC(=O)Nc2ccc(F)c(F)c2)c(C)o1
inactive: activity increase over 3SD of controls [18] -17.5% | activation over 3SD threshold [19] -23.1% | outcome [21]
active: potentiation, less the hit threshold [20] 17.6%

COc1ccc(NC(=O)CCCC2CCCCC2)c(OC)c1
inactive: activity increase over 3SD of controls [18] -19.3% | activation over 3SD threshold [19] -6.1% | outcome [21]
active: potentiation, less the hit threshold [20] 80%

COc1cc(NC(=O)C(C)Oc2ccccc2)cc(OC)c1 (centres undefined)
inactive: outcome [1] | outcome [2] | outcome [3] | outcome [4] | outcome [5] | outcome [6] | outcome [7] | outcome [8] | outcome [9] | outcome [10] | outcome [11] | outcome [12] | outcome [13] | outcome [14] | outcome [15] | outcome [16] | outcome [17]

c1ccc(CN2CCN(c3nc4ccccc4s3)CC2)cc1
active: potentiation [4] 9% | potentiation [15] 14.8%
inactive: outcome [1] | outcome [2] | outcome [3] | outcome [5] | outcome [6] | outcome [7] | outcome [8] | outcome [9] | outcome [10] | outcome [11] | outcome [12] | outcome [13] | outcome [14] | outcome [16] | outcome [17]

COc1ccc(CCn2c(=S)[nH]c3cc(C(=O)N4CCOCC4)ccc3c2=O)cc1OC
inactive: outcome [1] | outcome [2] | outcome [3] | outcome [4] | outcome [5] | outcome [6] | outcome [7] | outcome [8] | outcome [9] | outcome [10] | outcome [11] | outcome [12] | outcome [13] | outcome [14] | outcome [15] | outcome [16] | outcome [17]

CCCCNc1c(-c2ccc(SC(C)CC)c(OC)c2)nc2ccc(C)cn12 (centres undefined)
inactive: outcome [1] | outcome [2] | outcome [3] | outcome [4] | outcome [5] | outcome [6] | outcome [7] | outcome [8] | outcome [9] | outcome [10] | outcome [11] | outcome [12] | outcome [13] | outcome [14] | outcome [15] | outcome [16] | outcome [17]

O=C1NC(c2ccccc2)=C(c2nc3ccccc3s2)C(c2ccccc2)N1 (centres undefined)
inactive: outcome [1] | outcome [2] | outcome [3] | outcome [5] | outcome [6] | outcome [7] | outcome [8] | outcome [9] | outcome [10] | outcome [11] | outcome [12] | outcome [13] | outcome [14] | outcome [16] | outcome [17]
active: potentiation [4] 14% | potentiation [15] 24.2%

CC(=O)NNC(=O)c1csc(Cc2c(Cl)sc3ccc(Cl)cc23)n1
active: activity increase over 3SD of controls [18] 26.3% | potentiation, less the hit threshold [20] 12.3% | current increase over 3SD of negative controls (%), active compounds read high [21] 1.62%
inactive: activation over 3SD threshold [19] -5% | activity over 3SD threshold [26] -69.1%

CN(C)S(=O)(=O)c1cccc(COC(=O)c2ccc(Cl)cc2O)c1
inactive: outcome [1] | outcome [2] | outcome [3] | outcome [5] | outcome [6] | outcome [7] | outcome [8] | outcome [9] | outcome [10] | outcome [11] | outcome [12] | outcome [13] | outcome [14] | outcome [16] | outcome [17]
active: potentiation [4] 21% | potentiation [15] 41.5%

COC(=O)/C=C1\SC(=NC(=O)c2cccc(Cl)c2)NC1=O
active: inhibition [5] 76%
inactive: outcome [1] | outcome [2] | outcome [3] | outcome [4] | outcome [6] | outcome [7] | outcome [8] | outcome [9] | outcome [10] | outcome [11] | outcome [12] | outcome [13] | outcome [14] | outcome [15] | outcome [16] | outcome [17]
